Screening results: PubChem, National Center for Advancing Translational Sciences (NCATS)
Compounds with a hit are over-represented: about 3% of the library has one in this group of screens.
Nrf2 block: blocks Nrf2 signaling. A549 ARE-Fluc reporter, luciferase luminescence, 18-24 h. Potency, µM (titrated, usually from 46 µM), most hits filed as inhibitors. hit rate 2.1% among 360,000. AID 504444; note: nearly all actives have a fitted effect of over 60% in size
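Cells were seeded and rested 2 h, then exposed to compounds for 18-24 h. CellTiter-Fluor was read first as a viability measure. BugLite was added 15 min before the final luminescent read of ARE-luciferase activity in A549 cells.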
Nrf2 activator: activates Nrf2 signaling. AREc32 ARE-luciferase reporter (MCF7-derived line), luminescence, 24 h. Potency, µM (titrated, usually from 46.1 µM), hits mostly activators. hit rate 0.31% among 410,000; note: nearly all actives have a fitted effect of over 65% in size
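Cells of the AREc32 ARE-luciferase line are plated in OPTI-MEM containing 5% FBS and left overnight at 37 deg C. Compounds are pinned in, incubation continues 24 hr, and firefly luciferase signal is then measured.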
A549 tox: kills or reduces viability of A549 cells in Nrf2 counter-screen; A549 ARE-Fluc cells, CellTiter-Fluor viability, 18-24 h; Potency, µM (series often up to 46 µM), hits mostly inhibitors; hit rate 0.16% among 390,000
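A549 ARE_Fluc cells in 5% FBS OPTI-MEM were exposed to compounds in concentration-response for 18-24 h at 37 deg C. Viability was read by CellTiter-Fluor fluorescence (Ex 405/Em 525) after 30 min, before the luciferase read.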
rTrxR1 inhibitor: blocks rat thioredoxin reductase 1 | recombinant rTrxR1, NADPH fluorescence consumption, selenite substrate | Potency, µM (series often up to 114 µM), usual class: inhibitors | hit rate 1% among 390,000; note: nearly all actives have a fitted effect of over 65% in size
Target sequence (O89049 whole entry, looked up): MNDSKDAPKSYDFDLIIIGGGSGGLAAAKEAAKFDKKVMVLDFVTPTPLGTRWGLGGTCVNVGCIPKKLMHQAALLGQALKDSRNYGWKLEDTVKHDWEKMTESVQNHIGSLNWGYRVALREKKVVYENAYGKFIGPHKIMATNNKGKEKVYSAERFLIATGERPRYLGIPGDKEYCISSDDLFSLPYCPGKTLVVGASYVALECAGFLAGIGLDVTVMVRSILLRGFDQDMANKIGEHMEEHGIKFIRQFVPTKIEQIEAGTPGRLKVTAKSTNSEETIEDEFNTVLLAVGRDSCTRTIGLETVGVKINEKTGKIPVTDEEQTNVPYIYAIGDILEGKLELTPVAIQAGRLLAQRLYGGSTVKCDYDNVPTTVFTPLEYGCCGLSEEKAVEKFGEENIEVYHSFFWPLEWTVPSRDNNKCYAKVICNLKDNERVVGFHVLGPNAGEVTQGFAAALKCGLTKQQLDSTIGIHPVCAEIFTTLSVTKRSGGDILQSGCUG
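Rat TrxR1 (90 nM in the dispensed reagent) was pre-reduced with 400 uM NADPH for 5 min at room temperature, then incubated with compound for 15 min. After 400 uM selenite was added, NADPH fluorescence (Ex 340/Em 450 nm) was followed for 8 min.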
TrxR1 substrate: rat thioredoxin reductase 1 substrate activity; purified TrxR1 substrate turnover, NADPH consumption readout; Potency, µM (highest dose often 114 µM); hit rate 0.01% among 390,000; note: nearly all actives have a fitted effect of over 50% in size
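Rat TrxR1, dispensed at 90 nM, was prereduced with 400 uM NADPH (final) for 5 min at ~22 deg C, then incubated with compound 15 min before 400 uM selenite. A first-read NADPH fluorescence drop versus no-compound background flagged substrates.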
GALK inh: galactokinase (human) inhibition | P51570 | Purified GALK, Kinase-Glo residual ATP luminescence | Potency, µM (series often up to 57.5 µM), hits mostly inhibitors | hit rate 0.007% among 270,000 | AID 1868
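Kinase-Glo Plus luminescence measured ATP left after a 1 h room-temperature reaction. The reaction used 5 nM GALK, 100 uM galactose and 35 uM ATP at pH 8.0 (20 mM HEPES, 5 mM MgCl2, 60 mM NaCl, 1 mM DTT, 0.01% BSA).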
Numbers stand for hits; i = inactive; ? = inconclusive; nt = no result given; ! = not active in a repeat; [ ] = another dose, or the depositor's remark. Calls come from the whole dose curve; as a rule, active = well fitted curve in the direction sought with a large enough effect; inconclusive = small, poorly fitted or top-dose-only effect, or another doubt; inactive = no such curve, though single readings can be large; an effect the other way counts as inactive or inconclusive.

SMILES	Nrf2 block	Nrf2 activator	A549 tox	rTrxR1 inhibitor	TrxR1 substrate	GALK inh
COCCCN1C(=O)c2[nH]nc(-c3ccccc3O)c2C1c1ccc(OCc2ccccc2)cc1 (centres undefined)	25.9µM	i	?	i	i	nt
CC(Nc1nc(Cl)nc2nc[nH]c12)c1ccccc1 (centres undefined)	?	nt	i	i	i	nt
Cc1ccc(-n2cc(CNCCc3cscn3)c(-c3ccc(F)cc3)n2)cc1	i	i	i	i	i	i
CC(C)(C)c1ccc(C(=O)CC(Sc2ccc(Cl)cc2)C(=O)O)cc1 (centres undefined)	i	?	i	56.2µM	i	i
Cc1cc(C)nc(NN2C(=O)C=CC2=O)n1	i	i	i	7.94µM	i	i
Cc1nc2ccccc2n2c(O)c(CC(=O)O)cc12	i	i	?	35µM	i	i
COc1ccc(OCc2nc(-c3ccc(-n4cccc4)cc3)no2)cc1	nt	i	i	i	i	nt
O=C(O)CC1CCC(=C(Cl)Cl)C1 (centres undefined)	i	?	i	1µM	i	i
O=C1OC(c2cccs2)=N/C1=C/c1ccc(-c2cccc(C(=O)O)c2)o1	i	i	i	35.5µM	i	i
Cn1cnc([N+](=O)[O-])c1Oc1cccc(O)c1	i	i	i	25µM	i	i
Nc1c(C(=O)Nc2ccc(Cl)c(Cl)c2)sc2nc(-c3cccnc3)ccc12	nt	nt	nt	nt	nt	i
O=C(NCc1ccccc1Cl)c1cc2cccc3c2n1CCS3	i	i	i	i	i	nt
CCC(=O)N1c2ccccc2CC1C(=O)NCc1cc(OC)ccc1OC (centres undefined)	nt	i	i	i	i	nt
S=c1[nH]nc(Cc2cccs2)n1-c1ccccc1Cl	16µM	i	i	i	i	i
Nc1ncnc2c1C(c1ccccc1)c1c(ccc3ccccc13)O2 (centres undefined)	18µM!	i	?	i	i	nt
O=C(c1cc(-c2ccco2)nn1-c1cccc(Cl)c1)N1CCCCC1	nt	i	i	14.1µM	i	i
Cc1ccc2nc(-c3cccs3)c(Nc3ccccc3)n2c1	i	nt	i	i	i	nt
Cc1ccc(NC(=O)c2cccc(N3CCCS3(=O)=O)c2)cc1C	i	i	i	i	i	nt
CCOC(=O)c1cc(-c2ccc(F)cc2)n(CC(=O)NC2CCCCCC2)c1C	nt	i	i	i	i	nt
Cc1[nH]n(-c2ccccc2)c(=O)c1/C=N/NC(=O)c1cccc([N+](=O)[O-])c1	i	i	i	i	i	i
CN(C)c1ccc(/C=C2\C=Cc3ccccc32)c(Cl)c1	nt	nt	nt	i	i	nt
Cc1ccccc1OCc1n(CC(=O)OC2CC(C)CCC2C(C)C)c2ccccc2[n+]1C (centres undefined)	18µM!	i	i	i	i	i
COc1ccc(S(=O)(=O)NC(=O)C2(C)CCN2C(=O)C2(c3ccccc3)CCCC2)cc1 (centres undefined)	nt	i	nt	nt	nt	nt
C=C1C(=O)[C@@]23[C@H](O)C[C@@H]4C(C)(C)CC[C@H](O)[C@]4(C)[C@@H]2C[C@H](O)[C@@H]1[C@H]3O	15µM	i	?	16µM	i	nt
COC(=O)c1ccccc1NC(=O)c1nc(S(=O)(=O)Cc2ccccc2)ncc1Cl	i	i	i	8.91µM	i	i
O=C(/C=C/c1cccc([N+](=O)[O-])c1)Nc1cccc(NC(=O)c2ccco2)c1	21µM	i	?	i	i	i
CCc1nnc(NC(=O)/C=C/c2ccco2)s1	i	4.47µM	?	?	i	i
CN(CCc1ccccc1)C(=O)c1cccc(NC(=O)Cc2cccc(NC(=O)C3CCCN(C(=O)c4ccccc4)C3)c2)c1 (centres undefined)	26µM	i	i	i	i	nt
COC(=O)CSc1nc2c(c(-c3ccco3)c1C#N)CCCC2	i	i	i	15.8µM	i	i
CC(C)c1ccc(NC(=O)CSc2ncc3c(n2)-c2ccccc2N(C)S3(=O)=O)cc1	i	i	i	i	i	nt
